Pf apPOL inh: Pf-apPOL DNA polymerase inhibition; Recombinant Pf-apPOL, molecular beacon fluorescence, 1.5 h; inhibition, % at 10 µM; 0.25% of 210,000 active
mHTT-CaM PPI inh: mHTT-calmodulin interaction abrogation; P42858; AlphaScreen His-mHTT/GST-CaM binding, luminescence; inhibition, % at 15 µM; 3.6% of 190,000 active; AID 1671202;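 further: 0% = both proteins with DMSO and 100% = one protein alone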
Target sequence (P42858 whole entry, looked up, stated change not applied): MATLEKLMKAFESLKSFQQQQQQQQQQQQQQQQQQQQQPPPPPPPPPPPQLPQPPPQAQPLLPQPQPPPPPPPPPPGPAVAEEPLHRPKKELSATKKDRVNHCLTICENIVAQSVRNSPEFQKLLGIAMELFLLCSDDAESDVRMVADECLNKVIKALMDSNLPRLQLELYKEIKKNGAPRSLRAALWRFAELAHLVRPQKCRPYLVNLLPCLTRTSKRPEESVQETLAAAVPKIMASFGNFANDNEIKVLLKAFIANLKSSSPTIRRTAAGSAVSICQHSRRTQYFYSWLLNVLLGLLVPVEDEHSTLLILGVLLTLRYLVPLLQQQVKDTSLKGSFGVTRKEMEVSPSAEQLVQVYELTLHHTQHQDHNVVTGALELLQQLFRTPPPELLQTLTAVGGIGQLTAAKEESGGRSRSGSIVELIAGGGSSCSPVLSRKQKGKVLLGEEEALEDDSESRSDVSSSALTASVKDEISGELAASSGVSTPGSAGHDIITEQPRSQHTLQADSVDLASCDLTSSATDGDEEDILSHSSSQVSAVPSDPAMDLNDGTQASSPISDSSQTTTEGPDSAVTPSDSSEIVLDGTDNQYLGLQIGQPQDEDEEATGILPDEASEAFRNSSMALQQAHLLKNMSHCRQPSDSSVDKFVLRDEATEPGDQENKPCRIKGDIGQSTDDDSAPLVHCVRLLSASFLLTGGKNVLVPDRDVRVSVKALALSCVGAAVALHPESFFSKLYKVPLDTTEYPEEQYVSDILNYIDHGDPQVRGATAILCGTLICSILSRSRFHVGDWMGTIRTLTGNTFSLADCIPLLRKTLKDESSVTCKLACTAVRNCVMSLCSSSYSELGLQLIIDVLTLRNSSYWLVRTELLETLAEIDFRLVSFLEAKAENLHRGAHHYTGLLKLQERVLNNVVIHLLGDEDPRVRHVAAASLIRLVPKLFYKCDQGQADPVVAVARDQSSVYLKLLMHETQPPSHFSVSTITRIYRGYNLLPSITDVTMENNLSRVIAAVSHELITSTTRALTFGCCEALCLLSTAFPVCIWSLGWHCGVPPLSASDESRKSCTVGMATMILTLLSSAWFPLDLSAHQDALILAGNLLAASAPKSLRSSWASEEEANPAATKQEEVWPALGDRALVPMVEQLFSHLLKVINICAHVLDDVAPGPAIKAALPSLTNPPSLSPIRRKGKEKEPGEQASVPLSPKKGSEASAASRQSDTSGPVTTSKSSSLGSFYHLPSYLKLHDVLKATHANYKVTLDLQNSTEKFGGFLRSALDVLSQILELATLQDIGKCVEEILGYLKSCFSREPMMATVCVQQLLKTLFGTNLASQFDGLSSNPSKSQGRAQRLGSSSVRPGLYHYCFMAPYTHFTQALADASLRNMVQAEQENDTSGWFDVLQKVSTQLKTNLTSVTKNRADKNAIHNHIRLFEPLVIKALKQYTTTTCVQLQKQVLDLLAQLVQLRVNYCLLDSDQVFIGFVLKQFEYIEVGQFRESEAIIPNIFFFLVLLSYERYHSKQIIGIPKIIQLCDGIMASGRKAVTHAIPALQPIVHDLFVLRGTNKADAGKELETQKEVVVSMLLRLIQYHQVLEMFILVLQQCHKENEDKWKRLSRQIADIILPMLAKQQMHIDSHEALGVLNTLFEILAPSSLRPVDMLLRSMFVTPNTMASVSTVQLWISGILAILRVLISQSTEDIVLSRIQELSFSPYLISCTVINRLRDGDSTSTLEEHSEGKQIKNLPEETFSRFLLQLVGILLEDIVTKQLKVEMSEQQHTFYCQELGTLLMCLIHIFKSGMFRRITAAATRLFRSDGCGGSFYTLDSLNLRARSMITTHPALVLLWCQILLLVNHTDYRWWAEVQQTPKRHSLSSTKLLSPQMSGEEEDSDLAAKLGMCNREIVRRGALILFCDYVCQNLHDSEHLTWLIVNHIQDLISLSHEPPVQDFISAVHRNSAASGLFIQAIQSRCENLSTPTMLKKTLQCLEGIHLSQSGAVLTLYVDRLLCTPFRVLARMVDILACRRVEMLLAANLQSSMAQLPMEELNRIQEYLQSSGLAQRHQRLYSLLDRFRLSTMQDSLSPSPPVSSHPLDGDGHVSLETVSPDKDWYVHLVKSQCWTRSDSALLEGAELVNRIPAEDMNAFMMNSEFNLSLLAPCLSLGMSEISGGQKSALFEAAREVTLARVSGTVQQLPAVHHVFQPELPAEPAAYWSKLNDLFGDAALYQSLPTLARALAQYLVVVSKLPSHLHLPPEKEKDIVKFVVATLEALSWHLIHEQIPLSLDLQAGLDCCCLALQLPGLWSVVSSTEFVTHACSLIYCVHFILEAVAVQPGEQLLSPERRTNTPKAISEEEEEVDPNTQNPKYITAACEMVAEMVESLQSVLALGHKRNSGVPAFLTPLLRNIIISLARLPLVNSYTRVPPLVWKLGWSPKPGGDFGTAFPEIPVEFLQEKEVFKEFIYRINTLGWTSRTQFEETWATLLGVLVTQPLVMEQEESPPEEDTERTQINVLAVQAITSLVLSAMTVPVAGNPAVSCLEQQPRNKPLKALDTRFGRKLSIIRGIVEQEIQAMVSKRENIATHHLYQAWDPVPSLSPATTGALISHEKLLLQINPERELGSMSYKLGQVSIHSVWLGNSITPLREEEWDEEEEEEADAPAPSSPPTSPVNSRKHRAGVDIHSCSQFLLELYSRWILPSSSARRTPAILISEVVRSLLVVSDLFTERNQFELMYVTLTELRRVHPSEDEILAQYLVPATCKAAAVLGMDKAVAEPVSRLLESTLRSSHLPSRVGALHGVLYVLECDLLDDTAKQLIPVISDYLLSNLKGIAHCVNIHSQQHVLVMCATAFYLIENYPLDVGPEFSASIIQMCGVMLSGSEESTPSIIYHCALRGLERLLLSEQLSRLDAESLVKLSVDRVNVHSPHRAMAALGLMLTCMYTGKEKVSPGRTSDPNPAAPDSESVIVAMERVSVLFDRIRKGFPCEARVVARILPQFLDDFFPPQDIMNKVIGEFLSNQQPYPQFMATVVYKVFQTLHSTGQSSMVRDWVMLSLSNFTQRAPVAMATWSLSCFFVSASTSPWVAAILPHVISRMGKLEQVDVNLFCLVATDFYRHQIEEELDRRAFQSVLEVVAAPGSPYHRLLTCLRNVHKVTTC
Numbers without * were called inactive; i = inactive; . = not tested or not shown. In the library only some 3.6% were active in any assay of this set; here they are far more common. No stated cut-off is given here; in the data, active means inhibition above about 50%; inactive means the rest.

SMILES	Pf apPOL inh	mHTT-CaM PPI inh
O=C(c1ccccc1F)N1CCC2(CC1)NC(=O)N(Cc1ccccc1)C2=O	-2	-1
Cc1nc2ccc(NC(=O)N3CCCC3)cc2nc1C	1	0
O=Cc1[nH]c2ccccc2c1Nc1ccc([N+](=O)[O-])cc1	-2	100*
COc1ccc(CN(CCC2(c3ccccc3)CCOC(C)(C)C2)C(C)=O)cc1OC (centres undefined)	1	68*
CC(=O)N1CCC2(CC1)N=C(c1ccccc1)CC(c1cc(Cl)ccc1O)N2 (centres undefined)	1	65*
Cc1ccc(F)cc1NC=C1C(=O)OC(C)(C)OC1=O	-6	-4
CC1=NN(c2ccccc2)C(=O)/C1=C/c1ccc[nH]1	-10	81*
CCOCCCNC(=O)c1c[nH]c2ccc(S(=O)(=O)N(C)c3ccc(Cl)cc3)cc2c1=O	-11	24
CCOc1ccc(-c2nc(C(=O)N3CCOCC3)cs2)cc1OC	-2	3
O=[N+]([O-])c1ccc(OC2=C(c3ccccc3)N3CCN=C3S2)cc1	-2	33
COc1ccc(CNC(=O)c2cccc(C3CCCN(C(=O)NC(C)C)C3)c2)c(OC)c1 (centres undefined)	-2	18
O=C(NCc1ccccn1)c1nc(-c2ccc(Cl)cc2)n2c1CCCCC2	-1	54*
CCN1C(=O)Cc2ccccc2C1C(=O)NCc1ccccc1OC (centres undefined)	0	1
COc1ccc(S(=O)(=O)N2CCC(C(=O)Nc3cccc(C(C)=O)c3)CC2)cc1	99*	10
O=C(O)CCC(=O)Nc1ccc(Oc2ccc(OC(F)(F)F)cc2)cc1	-145	.
Cc1ccccc1-n1nc2c(c1NC(=O)c1ccc(Cl)cc1)CSC2	-2	71*
COc1cc(O)c(C(CC(=O)N2CCCC2)c2ccc(N(C)C)cc2)c(OC)c1 (centres undefined)	-4	35
CN(CC(=O)N1CCN(Cc2ccccc2)CC1)S(=O)(=O)c1ccc(Cl)cc1	97*	7
O=C1CN(C(=O)c2ccc(F)cc2)C(c2ccc(F)cc2)c2cc(F)ccc2N1 (centres undefined)	-10	3
O=C(CSc1cccc2cccnc12)N1CCCCC1	-2	88*
Cc1nn(C(=O)C(C)N2C(=O)c3ccccc3C2=O)c(C)c1Br (centres undefined)	-1	-3
CSc1ccc(N2CC(c3nnc(NC(=O)c4cccs4)o3)CC2=O)cc1 (centres undefined)	1	64*
O=C(NCC1CCCO1)N1CCCn2nc(-c3cccs3)cc2C1 (centres undefined)	2	8
Cn1c(CN2C(=O)CSc3ccc(C(F)(F)F)cc32)nnc1SCc1ccccc1	2	.
COc1ccc(NC(=O)N2CCC3(C2)C(=O)Nc2ccccc23)c(OC)c1 (centres undefined)	-4	8
SMILES	Pf apPOL inh	mHTT-CaM PPI inh
CC(CCc1ccccc1)NC(=O)c1csc(-c2ccncc2)n1 (centres undefined)	-1	79*
Cc1ccc2nc(/C(C#N)=C/c3ccccc3OC(C)C)[nH]c2c1	1	-3
Cc1ccccc1NC(=O)c1csc(-c2ccc(C)n2C)n1	-5	-6
CCC(C)NC(=O)c1ccc2c(c1)nc(C)n2-c1cc(C)cc(C)c1 (centres undefined)	-9	23
CCn1c(=O)c(C(=O)NCc2ccc(F)c(Cl)c2)nc2cccnc21	-1	1
O=[N+]([O-])c1ccc(N=Cc2cc3c(cc2[N+](=O)[O-])OCO3)c(Br)c1	-7	4
CCc1ccc(O)c(N=Cc2cc(I)ccc2O)c1	14	54*
CCOC1=NN(c2ccc([N+](=O)[O-])cc2)C(=O)/C1=C/c1ccccc1OCC	2	22
CCN1c2cc(C)ccc2-n2cccc2C12CCN(C(=O)NCCc1ccccc1)CC2	-2	94*
Cc1csc(-c2nnc(NC(=O)COc3ccccc3F)o2)c1	-22	17
Cc1ccc(O)c(NC(=O)c2ccc3c(c2)C(=O)N(C(C)(C)C)C3=O)c1	-3	-2
C[C@H](c1ccccc1)N1C[C@@H](COCc2ccccc2)Oc2cc(N3CC[C@H](N(C)C)C3)ccc2S1(=O)=O	-4	-6
Cc1ccc(NC(=O)NCC2CCN(Cc3ccccc3F)CC2)cc1	-1	4
O=[N+]([O-])c1cccc(CN2CCN(C/C=C/c3ccccc3)CC2)c1	-12	51*
O=[N+]([O-])c1c(Nc2ccc(Cl)cc2)ccc2nsnc12	-6	.
O=C(Nc1ccc(F)cc1)c1ccccc1Br	-7	-5
Cc1ccc(-n2ccc(C#N)c2C(=O)NCCN(C)C)c(C)c1	2	-8
Cc1c(Cl)cccc1S(=O)(=O)N1CCCC(C)(C(=O)NCc2ccccc2)C1 (centres undefined)	-4	65*
COc1cccc(C(=O)NCc2[nH]nc3ccccc23)c1	-4	52*
COc1ccc(NC(NC(=O)c2ccc([N+](=O)[O-])cc2)C(Cl)(Cl)Cl)cc1 (centres undefined)	-2	53*
COc1cc(/C=C2\C(=O)Nc3ccc(Br)cc32)cc(Br)c1OC	-5	59*
CCOc1ccccc1C=C1Oc2cc(O)ccc2C1=O	-6	0
Cc1ccc(NCC(O)Cn2c(C)c(C)c3ccccc32)cc1C (centres undefined)	-2	71*
CCc1nn(-c2ccc(C)cc2)c(CC)c1C(=O)N1CCN(CC)CC1	-2	16
CCCn1c(C2CCN(C(=O)Nc3ccc(C)cc3)C2)nc2cccnc21 (centres undefined)	-7	-1
SMILES	Pf apPOL inh	mHTT-CaM PPI inh
Cc1cccc(OCC(=O)Nc2ccccc2[N+](=O)[O-])c1C	-13	0
c1c2c(cc3c1OCO3)OCN(CCOC13CC4CC(CC(C4)C1)C3)C2	-4	19
Cn1nnnc1SCC(=O)NCCn1nc(-c2ccc(F)cc2)ccc1=O	-4	-13
CCCCSc1nnc(C(F)F)n1/N=C/c1cnn(C)c1C	.	i
COc1ccc(C=C2Oc3c(ccc4c3CN(Cc3ccccn3)CO4)C2=O)c(OC)c1OC	-4	-6
CCc1ccc(CNC(=O)CC2CCN(C(=O)c3[nH]c(C)c(C)c3C)CC2)cc1	3	16
COc1cc(OC)cc(C(=O)N2CCCC3(C2)Nc2ccccc2NC3=NC(C)(C)C)c1 (centres undefined)	4	21
CN(C)c1ccc(CCNC(=O)c2cccs2)cc1	-13	7
COCCN=C1Nc2ccccc2NC12CCCN(S(=O)(=O)c1cccs1)C2 (centres undefined)	-8	20
O=C1C(Br)=C(Br)C(=O)c2ccccc21	15	100*
